Compound activity (PubChem)
The list is not random: actives were taken first. Their share in the collection is about 21%.
Shiga toxin inh: A qHTS for Small Molecule Inhibitors of Shiga Toxin. inhibition, % at 38.7 µM. Vero cells, Shiga toxin protein synthesis inhibition reporter. 290,000 compounds, 9.2% hits; in the data active means inhibition mostly above about 28%, no sharp cut-off; inactive means mostly below about 43%; further: 0% is about no effect
Pf growth 96h: Primary qHTS for delayed death inhibitors of the malarial parasite plastid, 96 hour incubation | P. falciparum luciferase reporter growth, 96 h | Potency, µM (series often up to 28.7 µM), for the others: at the highest dose activity change, negative = inhibition, hits mostly inhibitors | 320,000 compounds, 6.9% hits; further: potency means the concentration at half of the fitted maximal effect; on the % scale 0 is the no-effect control and ±100 the full control effect
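Two-generation exposure (96 h) targets delayed-death phenotype. Reporter parasites carrying integrated firefly luciferase, in red cells at 2% hematocrit and 0.05% parasitemia final, kept at 37 C, 5% CO2; luminescence loss indicates inhibition.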
HCMV antiviral: qHTS Assay for inhibitors of the human cytomegalovirus (HCMV); HFF cells, HCMV-luciferase reporter, 72 h; hits give low values; activity change, negative = inhibition, % at 57.5 µM; 410,000 compounds, 4.5% hits; AID 1259415, 2018; in the data active means activity change below about -60%; inconclusive means no clear call, values can overlap the other calls; inactive means above about -39%; further: on the % scale 0 is the no-effect control and ±100 the full control effect
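Cell-based, HFFs, 1000 cells/well, 16 h 37C; cpds in DMSO + HCMV-luc, MOI 1 PFU/cell; 72 h 37C; OneGlo luminescence after 5 min RT; norm. to buffer vs Salinomycin 10uM.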
CHX counter: Cycloheximide Counterscreen for Small Molecule Inhibitors of Shiga Toxin. cell reporter, cycloheximide protein synthesis inhibition counterscreen. max response, %. 300,000 compounds, 12% hits. AID 2314, 2010; in the data active means max response mostly above about 13%, no sharp cut-off; inactive means mostly below about 14%; further: read at 38.3 µM for the half of the compounds with a filed dose; 0% is about no effect
HCV inhibitor: qHTS Assay for Inhibitors of Hepatitis C Virus (HCV). AID 651820, 2012. Potency, µM (doses to about 41.8 µM), for the others: at the highest dose activity change, negative = inhibition, usual class: inhibitors. Huh7.5.1 HCVcc-Cre infection, luciferase reporter, 44 h. 340,000 compounds, 3.4% hits; further: potency means the concentration at half of the fitted maximal effect; on the % scale 0 is the no-effect control and ±100 the full control effect
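HCVcc-Cre virus at an moi near 0.5 was added right after compound to cells cultured 4 h from seeding (1,000 cells/well). Luciferase activity was determined 44 h later, 15 min after substrate addition at RT.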
Pf growth 48h: Primary qHTS for delayed death inhibitors of the malarial parasite plastid, 48 hour incubation; 310,000 compounds, 5.9% hits; Potency, µM (top dose mostly 28.7 µM), inactives show at the highest dose activity change, negative = inhibition, most hits filed as inhibitors; P. falciparum luciferase growth in erythrocytes, 48 h; further: potency means the concentration at half of the fitted maximal effect; on the % scale 0 is the no-effect control and ±100 the full control effect
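Luciferase-expressing P. falciparum in infected erythrocytes (2% hematocrit, 0.1% parasitemia final) in RPMI 1640/0.5% Albumax were exposed to compound for 48 hours at 37 C, 5% CO2; growth read as luminescence.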
Starred values were filed as active, the others as inactive; ? = inconclusive; / = no result shown. Unless noted, the call rests on the fitted dose curve; in most records, active means well fitted inhibition curve with a large enough effect; inconclusive means small, poorly fitted or top-dose-only effect, or another doubt; inactive means no such curve, though single readings can be large or run the other way.

SMILES	Shiga toxin inh	Pf growth 96h	HCMV antiviral	CHX counter	HCV inhibitor	Pf growth 48h
O=C1NCN(c2ccccc2)C12CCN(CCCOc1ccc(F)cc1)CC2	/	-14.9%	/	/	/	16.9µM*
O=C(c1ccccc1)c1cccc[n+]1[O-]	/	12.4%	-39.6	-1.3	4.4%	33.7%
Cc1c(C(=O)N2CCN(c3ncccn3)CC2)oc2c(Cl)cccc12	/	-20.3%	?	/	13.8%	?
O=C(NCCCc1ccccc1)c1ccccc1O	60.2*	-20.9%	32.4	53.8*	-16.0%	/
O=NN(Cc1cccnc1)C(=O)NC1CCCCC1	/	/	1.8	/	/	/
CCOc1ccc(NC(=O)NNC(=O)c2cc3ccccc3cc2O)cc1	-5.7	49.0%	18.8	-2.9	0.2%	9.0%
CCOC(=O)c1cnc2ccc(C)cc2c1Nc1ccc(N(CC)CC)cc1	/	/	-106.2*	/	/	/
CCCCOCC1CN(CCCC)S(=O)(=O)c2c(cccc2Sc2ccc(SC)cc2)O1 (stereo not given)	/	/	21.8	/	/	/
Cc1ccc(C)c(/C=N/Nc2nc3ccccc3c(=O)n2O)c1	33.8*	7.3%	16.5	22.2*	-1.3%	33.6%
COc1ccccc1CN(C)C[C@H]1OCc2cnnn2CCCC(=O)N([C@@H](C)CO)C[C@@H]1C	/	/	-9.9	/	/	/
CC(C)(C)C1CCC(C(=O)Nc2ccccc2N2CCOCC2)CC1 (stereo not given)	/	?	-22.4	/	30.5%	9.28µM*
O=C(CSCc1nc2ccccc2[nH]1)N1CCN(c2ccc(F)cc2)CC1	12.0	-27.3%	-33.4	8.9	12.6µM*	?
Cc1cc(=O)n(C(C)c2ccccc2)n1C(C)c1ccccc1 (stereo not given)	/	/	?	/	10.5%	/
CCCSc1nc(-n2ncc(C#N)c2N)c2c3c(sc2n1)CCC(C)C3 (stereo not given)	2.9	?	-6.6	-3.4	14.1µM*	/
CN(C)c1ccc(C(=O)NCC2CCCO2)cc1 (stereo not given)	63.9*	?	97.2	43.0*	-19.4%	268.8%
COC(=O)C(Cc1ccccc1)NC(=O)CNS(=O)(=O)c1ccc(Br)cc1 (stereo not given)	-6.0	23.7%	-31.7	8.1	11.0%	107.9%
O=C1c2ccccc2[C@@H]2C[C@H]3O[C@H]3CCN12	/	/	6.7	/	22.1%	/
CCO[C@@H]1OC(C(=O)N2CCN(Cc3ccccc3)CC2)=C[C@H](c2ccc(C(F)(F)F)cc2)[C@H]1CCCO	-16.2	14.7µM*	-11.8	5.8	?	?
O=S(=O)(c1ccc2c(c1)OCCO2)N1C[C@@H]2C[C@H]1CN2S(=O)(=O)c1c(F)cccc1F	/	/	-4.4	/	/	/
Clc1ccc(NNc2ccnc3cc(Cl)ccc23)cc1	-8.1	1.65µM*	-69.4*	2.1	-13.0%	1.65µM*
Cc1ccccc1C1=N/C(=C/c2cccs2)C(=O)O1	16.4	?	-1.7	28.6	10.4%	37.7%
Cc1cc(C)cc(CC(=O)N2CCC2(C)C(=O)NS(=O)(=O)c2ccc(C(C)(C)C)cc2)c1 (stereo not given)	/	/	-0.4	/	/	/
CC1(C(=O)N2CCN(c3ccccc3)CC2)CC1(Cl)Cl (stereo not given)	-25.3	?	-21.0	-2.3	5.8%	3.2%
CN(CC(=O)Nc1ccc(Cl)c(Cl)c1)C(=O)C1CCCC1	/	5.22µM*	-21.5	/	-23.6%	?
CCc1ccc(-c2nc(CS(=O)CC(=O)NCc3cccnc3)c(C)o2)cc1 (stereo not given)	16.5	-9.6%	39.2	17.6*	1.9%	43.1%
SMILES	Shiga toxin inh	Pf growth 96h	HCMV antiviral	CHX counter	HCV inhibitor	Pf growth 48h
O=C(c1ccc(Cn2c(=S)[nH]c3cc4c(cc3c2=O)OCO4)cc1)N1CCN(c2ccccc2)CC1	0.0	?	-36.1	6.9	?	?
CSC(=S)N/N=C(\C)c1ccc(Br)cc1	45.3*	73.9%	?	29.5*	?	?
O=C(O)/C=C/C(=O)Nc1ccc(NC(=O)c2ccccc2)c(Cl)c1	-10.6	?	?	11.8	8.91µM*	80.3%
CCc1cccc2c(C(=S)N3CCOCC3)c[nH]c12	66.2	-3.7%	-30.5	-0.7	6.9%	-13.5%
CCC(C)Sc1cc(C(F)(F)F)c(C(=O)Nc2ccc(Cl)cc2)cn1 (stereo not given)	2.7	?	-32.9	8.5	22.4µM*	?
CCOC(=O)N1CCN(C(=O)c2ccc3nc(-c4ccccc4)c(-c4ccccc4)nc3c2)CC1	-5.5	1.6%	-34.3	-3.3	-23.9%	?
Cc1cc(-n2c(C)c3c(C)nnc(C)c3c2C)ccc1N	-1.8	-16.5%	-61.8*	-2.7	-75.8%	32.7%
Cc1ccc(NC(=O)CCNS(=O)(=O)c2ccc3c(c2)CCN3C(=O)C2CC2)c(Cl)c1	/	/	-18.3	/	/	/
C=CCN1C(=O)c2ccc(C(=O)N(CC(C)C)c3c(N)n(CCCC)c(=O)[nH]c3=O)cc2C1=O	/	7.8%	-12.9	/	12.5%	?
O=C(CC1SC(=Nc2ccccc2)N(Cc2ccccn2)C1=O)Nc1ccc(Br)cc1 (stereo not given)	47.8*	?	7.4	19.5*	?	-70.8%
CC(=O)c1ccc(OCc2cc(C(=O)NCCn3nc(C)cc3C)no2)cc1	63.2*	?	-8.1	81.5*	20.8%	?
COc1ccc(C(=O)O)cc1OC	/	/	-5.4	/	6.3%	/
O=C(C[n+]1cccc(CO)c1)Nc1nc2ccccc2s1	40.6	45.6%	40.8	33.6*	9.0%	57.2%
O=C1Nc2ccccc2SC1c1ccccc1 (stereo not given)	-7.1	-6.6%	8.4	-3.4	13.6%	?
Cc1ccc(-n2cnc(=O)c3cccnc32)cc1	2.5	85.8%	-16.1	10.8	-3.7%	52.5%
c1ccc2nc3c(ccc4ccccc43)cc2c1	/	/	20.7	/	?	/
Cn1c(=O)[nH]c(N)c(Br)c1=O	/	/	-4.8	/	1.7%	/
COc1ccc(N(CC(=O)NCCc2ccc(C)cc2)S(=O)(=O)c2c(C)nn(C)c2C)cc1	/	/	-16.0	/	/	/
COc1ccc2ccccc2c1/C=N/NC(=O)c1cccc(C)c1	/	/	7.0	/	11.2µM*	/
COC(=O)C(C(=O)OC)c1ncccc1NS(=O)(=O)c1ccc(C)cc1	/	/	-10.3	/	/	/
CC(C)CCNC(=O)c1ccc2c(c1)N(Cc1ccccc1F)C(=O)c1ccccc1S2(=O)=O	/	/	21.8	/	/	/
Cc1ccc(CN2c3ccccc3-c3nc(SCC(=O)Nc4c(C)cc(C)cc4C)ncc3S2(=O)=O)cc1	/	/	11.3	/	/	/
O=[N+]([O-])c1cc(C(F)(F)F)ccc1N1CCN(S(=O)(=O)c2ccc3ccccc3c2)CC1	-5.1	-33.4%	-69.0*	1.6	6.31µM*	?
Nn1c(SCC(=O)Nc2nccs2)nnc1C1CC1	-4.7	4.4%	/	1.2	13.7%	4.7%
